High-throughput results: PubChem, National Center for Advancing Translational Sciences (NCATS)
ELG1 genotoxic = induces genotoxicity in HEK293T cells with luciferase-tagged ELG1; HEK293T ELG1-luciferase reporter, luminescence, 16 h; Potency, µM (series often up to 46 µM), for inactives: at the highest dose activity change, positive = activation, actives largely listed as activators; 330,000 tested, 1.3% active; also: % of control where 0% means no effect; nearly all actives have a fitted effect of over 60% in size
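ELG1-luciferase HEK293T cells, 2,000/well; compound pinned in; 16 hr, 37 °C, 5% CO2; ONE-Glo, 30 min RT; luminescence on CCD imager.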
FLuc counter = counter-screen for miR-21 project: firefly luciferase inhibitors or activators | P08659 | purified FLuc, Km substrates, luminescence inhibition | Potency, µM (highest dose often 57.5 µM), for inactives: at the highest dose activity change, negative = inhibition, hits mostly inhibitors | 360,000 tested, 6.9% active | AID 588342;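 also: plate controls were vehicle for no effect and reference inhibitor for full effect; nearly all actives have a fitted effect of over 55% in size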
Target sequence (P08659 whole entry, looked up): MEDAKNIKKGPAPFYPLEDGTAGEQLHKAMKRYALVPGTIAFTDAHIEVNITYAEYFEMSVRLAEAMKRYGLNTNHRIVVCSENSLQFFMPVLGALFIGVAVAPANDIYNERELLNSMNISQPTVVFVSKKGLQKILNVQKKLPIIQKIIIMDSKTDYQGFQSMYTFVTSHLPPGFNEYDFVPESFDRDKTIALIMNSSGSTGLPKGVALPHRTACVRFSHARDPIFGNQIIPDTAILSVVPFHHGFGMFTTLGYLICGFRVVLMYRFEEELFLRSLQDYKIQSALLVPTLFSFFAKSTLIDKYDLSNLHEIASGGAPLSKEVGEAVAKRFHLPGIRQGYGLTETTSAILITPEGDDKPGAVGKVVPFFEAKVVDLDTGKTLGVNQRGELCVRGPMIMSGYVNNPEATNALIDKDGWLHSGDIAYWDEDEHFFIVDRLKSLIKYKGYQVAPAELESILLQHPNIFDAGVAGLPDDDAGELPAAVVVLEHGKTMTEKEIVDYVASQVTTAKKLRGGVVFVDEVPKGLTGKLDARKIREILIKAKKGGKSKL
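Biochemical qHTS of compounds, final roughly 60 µM downward over six points, against 10 nM purified firefly luciferase using Km concentrations of substrates (10 uM D-luciferin, 10 uM ATP) in Tris acetate pH 7.5 buffer; luminescence output.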
SMN2 splice enh = enhancers of SMN2 splice variant expression | HEK293 SMN2-luciferase splicing reporter, luminescence, 30-36 h | Potency, µM (titrated, usually from 46.1 µM), without a hit: top-dose activity change, positive = activation, most hits filed as activators | 210,000 tested, 2.8% active | AID 1458; also: % of control where 0% means no effect; nearly all actives have a fitted effect of over 55% in size
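qHTS luciferase splicing reporter: luminescence rises when SMN2 exon 7 is included in transfected HEK293 cells. Compound exposure lasted 30-36 h at 37C, with 4.5 mM final sodium butyrate as control, followed by a ONE-Glo read.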
Rab9 prom act = activates the Rab9 promoter. Potency, µM (highest dose often 9.22 µM), inactives show at the top dose activation, negative = inhibition, most hits filed as activators. Huh7 Rab9 promoter-luciferase reporter, luminescence, 24 h. AID 485297. 320,000 tested, 2.8% active; also: % of control where 0% means no effect; nearly all actives have a fitted effect of over 60% in size
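Rab9 promoter-driven luciferase in stably transfected Huh7 cells; 1500 cells/well rested 2 h, exposed to compound in DMSO for 24 h at 37 °C, 5% CO2. Luminescence read 10 min after adding luciferase reagent at ambient temperature.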
ELG1 repair inh = inhibitors of ELG1-dependent DNA repair in HEK293T cells | HEK293T ELG1-luciferase reporter, luminescence, 16 h; DNA damage induced by 5-fluorouridine | Potency, µM (highest dose often 46.1 µM), for the others: top-dose activity change, negative = inhibition, usual class: inhibitors | 330,000 tested, 2.3% active | AID 504467; also: % is scaled to controls: 0 for no effect and ±100 for the full control effect; nearly all actives have a fitted effect of over 55% in size
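5-Fluorouridine DNA damage + compound/DMSO, 2,000 cells/well, 16 h, 37 °C/5% CO2. ONE-Glo, 30 min RT, luminescence. Readout = decrease in reporter signal.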
NPC1 promoter act = NPC1 promoter activation; Potency, µM (highest dose often 9.22 µM), without a hit: at the highest dose activation, usual class: activators; 320,000 tested, 2.4% active; Huh7 NPC1 promoter luciferase reporter, 24 h; also: % of control where 0% means no effect; nearly all actives have a fitted effect of over 60% in size
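In 1536-well qHTS, Huh7 cells harboring an NPC1 promoter–luciferase construct received compound for 24 h; activation was quantified by luminescence following luciferase reagent addition.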
Starred values were filed as active, the others as inactive; ? = inconclusive; . = no result shown; [ ] = remark or other dose. Hits are enriched below; roughly 9.2% of the tested compounds scored in any of these assays. Calls follow the shape of the dose curve; as a rule, active = well fitted curve in the direction sought with a large enough effect; inconclusive = small, poorly fitted or top-dose-only effect, or another doubt; inactive = no such curve, though single readings can be large; an effect the other way counts as inactive or inconclusive. Potency is read from the fitted curve at half-maximal effect.

SMILES | ELG1 genotoxic | FLuc counter | SMN2 splice enh | Rab9 prom act | ELG1 repair inh | NPC1 promoter act
Cc1cc(C)c(NC(=O)CNC(=O)COC(=O)/C=C/c2cccs2)c(C)c1 | 8.8% | 1.7% | . | -3.6% | ? | -3.4%
CCOc1cc(C(=O)O/N=C(\N)c2ccccn2)cc(OCC)c1OCC | -11.2% | ? | . | 3.6% | ? | 6.2%
Cc1noc(C)c1S(=O)(=O)NCCc1csc2nc(-c3ccc(Cl)cc3)nn12 | . | -2.3% | . | . | . | .
COc1ccc(-n2cc(CNCCc3cnc[nH]3)c(-c3cccc(F)c3)n2)cc1 | 1.9% | 19µM* | -83.7% | -20.8% | 0.7% | -4.9%
Cc1ccccc1OCC(=O)N/N=C/c1cccc2cccnc12 | 2.2% | -15.1% | . | 3.4% | -23.5% | -2.7%
Cc1ccc(C(=O)Nc2cccc(C(=O)NCc3ccccc3)c2)o1 | -0.5% | ? | -18.9% | 1.3% | -20.4% | -2.1%
N/C(=N\OC(=O)c1ccc2c(c1)OCO2)c1ccc(Cl)cc1 | ? | 0.849µM* | ? | ? | ? | 2.82µM*
COc1ccc(N2CCN(c3c(S(=O)(=O)c4ccccc4)cnc4ccc(OC)cc34)CC2)cc1 | -7.4% | 3.4% | . | -0.1% | 18.4µM* | -1.0%
Cc1cc(C(=O)N/N=C/c2ccc(OCc3ccccc3)cc2)c(C)o1 | -3.8% | ? | 10.7% | 6.8% | 4.2% | -1.1%
CC(C)(C)C1CCc2c(C(=O)N/N=C/c3cccs3)csc2C1 (stereo not given) | 9.4% | 5.36µM* | 14.1µM* | ? | ? | ?
Cc1ccc(NC(=O)C2COc3ccccc3O2)cc1C (stereo not given) | ? | 19µM* | . | ? | ? | 2.51µM*
COc1ccc(CNC(=O)/C=C/c2ccccc2[N+](=O)[O-])cc1 | 0.6% | 0.5% | 3.1% | -0.9% | 3.7% | -2.8%
Cc1nn(-c2ccccc2)c(Cl)c1/C=N/Nc1ccc(S(=O)(=O)Nc2ccccc2C(=O)O)cc1[N+](=O)[O-] | 0.0% | 3.5% | 11.3% | -6.3% | 5.4% | -0.2%
O=C(NCc1ccccn1)Nc1ccccc1Cl | ? | -7.8% | . | 22.1% | ? | 14.4%
COc1cccc(NC(=O)Cn2c(=O)n(CCc3cccc(C)c3)c(=O)c3ccccc32)c1 | . | ? | -0.2% | . | . | .
COc1ccc(-c2c(C)nn3c(N4CCCCCC4)cc(C)nc23)cc1OC | -15.1% | ? | . | -17.5% | 11.6µM* | -12.6%
CCN(CC)CCN(Cc1cc2cc(C)cc(C)c2[nH]c1=O)C(=S)NCc1ccco1 | -4.2% | 3.7% | -9.6% | -9.3% | -33.9% | -2.2%
COc1ccc(C(CC(=O)Nc2ccc(C)cn2)N2Cc3ccccc3C2=O)cc1OC (stereo not given) | . | -2.1% | . | . | . | .
COc1ccc(NC(=O)CSc2nnc(NC(=O)c3ccco3)s2)cc1 | 16.6% | 15.1µM* | ? | 15.6% | ? | 14.4%
COc1ccc(CN2CCC(N(CCc3ccccc3)Cc3ccccc3)CC2)c(OC)c1 | -12.7% | 0.8% | . | -11.6% | 20.6µM* | -6.4%
Cc1cc(O)c(C(=O)/C=C/c2ccccc2O)c(=O)o1 | -3.3% | -7.6% | . | 1.7% | -2.9% | 1.7%
COc1ccc(N(C)S(=O)(=O)c2cccc(C(=O)Nc3ccc(OC)nc3)c2)cc1 | -7.8% | -1.4% | -18.6% | -5.0% | 18.4µM* | 1.1%
N/C(=N\OC(=O)c1ccc(Cl)cc1)c1[nH]ncc1Br | ? | 0.135µM* | . | 3.16µM* | ? | ?
COc1cccc2cc(-c3csc(NC(=O)CCC(=O)NCCCN4CCC(C)CC4)n3)c(=O)oc12 | ? | 9.53µM* | . | 0.708µM* | ? | 1.41µM*
O=C(CN1C(=O)NC2(CCCCC2)C1=O)Nc1ccc2c(c1)OCCCO2 | ? | 12µM* | . | 3.16µM* | ? | 3.16µM*
SMILES | ELG1 genotoxic | FLuc counter | SMN2 splice enh | Rab9 prom act | ELG1 repair inh | NPC1 promoter act
O=C(Cn1c(=O)c(C(F)(F)F)nc2ccccc21)Nc1cccc(Br)c1 | . | -0.1% | . | . | . | .
CCOC(=O)c1ccc(NC(=O)c2oc3ccc4c(c3c2C)C(=O)CC(C)(CC)O4)cc1 (stereo not given) | . | -15.8% | 5.0% | . | . | .
CCC1Oc2ccc(C)cc2N(CC(=O)N(Cc2ccc3c(c2)OCO3)CC2CCCO2)C1=O (stereo not given) | -10.2% | 2.3%[2.3 µM] | -13.3% | -2.0% | ? | -2.7%
O=C(CSc1nccn1Cc1ccccc1)Nc1ccc2c(c1)OCCO2 | . | 13.5µM* | . | . | . | .
C/C=C1/C(=O)C[C@@H]2[C@H]3CCC4=CC(=O)CC[C@]4(C)[C@@H]3CC[C@]12C | . | . | -46.8% | . | . | .
O=c1oc2ccccc2c(N2CCN(c3ccc(F)cc3)CC2)c1CN1CCCC1 | . | -0.3% | -5.5% | . | . | .
COc1cccc(NC(=O)c2ccccc2Br)c1 | ? | 15.1µM* | . | 3.55µM* | ? | 3.98µM*
CC1CCN(C(=O)CSc2c(C(C)C)cnc3c2c(=O)n(C)c(=O)n3C)CC1 | . | -5.6% | . | . | . | .
N/C(=N\OS(=O)(=O)c1ccc(Cl)cc1)c1ccccn1 | 23.1µM* | -18.6% | -6.1% | 22.7% | ? | 20.0%
CC1CN(C(=O)N2CCC(C(=O)NC3CCCCCC3)CC2)c2cc(Cl)ccc2O1 (stereo not given) | . | -1.3% | . | . | . | .
CN(C)c1nc(-c2ccc([N+](=O)[O-])cc2)cs1 | 11.6µM* | 12µM* | -11.7% | ? | ? | 27.8%
Cc1ccccc1NC(=O)Cn1c(=O)n(CCC(=O)NCc2ccc3c(c2)OCO3)c(=O)c2sccc21 | . | -7.0% | 2.9% | . | . | .
COc1ccc(N2CC(O)=C(c3nc(-c4ccc(F)cc4)cs3)C2=N)cc1OC | -3.1% | ? | -2.2% | ? | 13µM* | 28.9%
O=C(c1ccncc1)N1CCN(S(=O)(=O)c2cccc(Cl)c2)CC1 | -5.1% | -0.1% | . | -2.6% | 10.9% | 2.0%
Cc1cc2c(cc3c(SCc4ccccc4Cl)nnc(C)n32)o1 | . | 13.5µM* | . | . | . | .
CCN(CC)C(=O)CSc1nnc(SCc2ccc(Cl)cc2)s1 | -7.0% | 19µM* | 10.0% | -6.5% | ? | 1.0%
